Source: PubChem (National Center for Advancing Translational Sciences (NCATS))
Most compounds without a hit are left out; they make up all but 15% or so of the library.
TDP1 cell noCPT – qHTS for Inhibitors of human tyrosyl-DNA phosphodiesterase 1 (TDP1): qHTS in cells in absence of CPT; DT40 Tdp1-/- hTDP1 cells, no CPT, ATP luminescence, 48 h; Potency, µM (series often up to 46.2 µM), for inactives: at the top dose activity change, negative = growth inhibition, actives largely listed as inhibitors; 420,000 tested, 15% active; AID 686978, 2013; further: nearly all actives have a fitted effect of over 55% in size
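Stably hTDP1-transfected Tdp1-null chicken DT40 cells were treated with library compounds minus camptothecin and grown for at least 48 hr at 37 °C, after which cellular ATP was quantified by luminescence.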
TDP1 cell CPT – growth inhibition of DT40 Tdp1-/-;hTDP1 cells with camptothecin (screen for TDP1 inhibitors); 420,000 tested, 12% active; AID 686979; Potency, µM (series often up to 46.2 µM), for the others: top-dose activity change, negative = growth inhibition, usual class: inhibitors; chicken DT40 Tdp1-/-;hTDP1 cells + 20 nM CPT, ATP luminescence, 48 h; further: nearly all actives have a fitted effect of over 55% in size
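Cell growth measured by CellTiter-Glo luminescence after a minimum 48 h, 37 C compound exposure with 20 nM CPT in Tdp1-knockout DT40 cells stably expressing hTDP1, seeded 400/well; qHTS titration format.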
Gal4-VP16 FLuc – Gal4-VP16 reporter inhibition counter-screen; Drosophila S2 Gal4-VP16 UAS-luciferase, luminescence, 20 h; Potency, µM (doses to about 53.6 µM), without a hit: top-dose activity, negative = inhibition, usual class: inhibitors; 310,000 tested, 3.5% active; AID 2546;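 further: Gal4-VP16 expression switched on by copper sulfate through the metallothionein promoter; nearly all actives have a fitted effect of over 50% in size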
RORgamma inh – ROR gamma (mouse) transcription inhibition | P51450 | Drosophila S2 Gal4-RORgamma UAS-luciferase reporter, 20 h | Potency, µM (doses to about 53.6 µM), without a hit: top-dose activity change, negative = inhibition, usual class: inhibitors | 310,000 tested, 5.4% active; further: nearly all actives have a fitted effect of over 60% in size
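Luminescence from a UAS-regulated Photinus luciferase reporter in stably transfected Drosophila Schneider cells is measured; decreased signal marks ROR gamma inhibition. Fusion expression is induced by 700 uM copper sulfate for 20 hr.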
ALOX12 inh – ALOX12 (human) lipoxygenase inhibition; 580,000 tested, 1.1% active; purified 12hLO, xylenol orange hydroperoxide absorbance; P18054; Potency, µM (doses to about 108 µM), inactives show at the highest dose activity change, negative = inhibition, usual class: inhibitors
Target sequence (P18054 whole entry, looked up): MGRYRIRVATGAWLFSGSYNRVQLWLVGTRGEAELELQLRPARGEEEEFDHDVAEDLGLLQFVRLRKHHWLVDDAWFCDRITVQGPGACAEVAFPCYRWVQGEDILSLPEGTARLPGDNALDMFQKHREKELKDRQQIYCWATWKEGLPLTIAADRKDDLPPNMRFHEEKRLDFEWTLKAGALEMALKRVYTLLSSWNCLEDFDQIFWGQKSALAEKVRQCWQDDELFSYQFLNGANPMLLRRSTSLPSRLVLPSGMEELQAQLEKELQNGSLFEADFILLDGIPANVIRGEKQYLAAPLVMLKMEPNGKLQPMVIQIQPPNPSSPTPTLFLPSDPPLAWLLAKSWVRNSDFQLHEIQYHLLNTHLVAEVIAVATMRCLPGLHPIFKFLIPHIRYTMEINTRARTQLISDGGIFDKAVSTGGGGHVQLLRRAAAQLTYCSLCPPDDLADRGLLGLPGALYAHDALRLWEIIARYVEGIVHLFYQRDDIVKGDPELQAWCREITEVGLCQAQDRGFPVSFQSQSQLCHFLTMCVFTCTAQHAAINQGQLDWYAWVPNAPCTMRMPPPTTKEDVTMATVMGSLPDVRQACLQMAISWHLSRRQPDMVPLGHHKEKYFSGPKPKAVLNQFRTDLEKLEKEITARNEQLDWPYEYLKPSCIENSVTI
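Purified human 12hLO (150 nM final) in 25 mM Hepes, 0.01% Triton X-100, pH 7.0 was preincubated 15 min at room temperature with compound. Then 40 uM arachidonic acid was added, 30 min. Hydroperoxide was read by Fe-XO absorbance ratio 573/405 nm.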
ELG1 DNA repair – ELG1-dependent DNA repair inhibition. HEK293T ELG1-luciferase reporter, luminescence, 16 h; DNA damage induced by 5-fluorouridine. 330,000 tested, 2.3% active. AID 504467. Potency, µM (top dose mostly 46.1 µM), inactives show at the highest dose activity change, negative = inhibition, usual class: inhibitors; further: nearly all actives have a fitted effect of over 55% in size
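Reporter activity after DNA damage by 5-fluorouridine is monitored. Compound-treated cells incubate 16 hr at 37 °C, then ONE-Glo is added for 30 min before luminescence reading.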
* = called active by the depositor; ? = inconclusive; / = not tested or not shown; [ ] = dose if it differs, or a comment. The call rests on the fitted dose curve; in most records, active means well fitted curve in the direction sought with a large enough effect; inconclusive means small, poorly fitted or top-dose-only effect, or another doubt; inactive means no such curve, though single readings can be large; an effect the other way counts as inactive or inconclusive. On the % scale 0 is the no-effect control and ±100 the full control effect; potency means the concentration at half of the fitted maximal effect.

SMILES	TDP1 cell noCPT	TDP1 cell CPT	Gal4-VP16 FLuc	RORgamma inh	ALOX12 inh	ELG1 DNA repair
COc1ccc(C(C)=O)cc1CSCc1coc(-c2ccc(F)cc2)n1	/	/	/	/	5.8%	/
COc1ccc(COc2cc(-c3cccc(OC)c3)nc3ccc(NC(=O)c4ccc(C)cc4)cc23)cc1	13µM*	?	-7.9%[40.7 µM]	-19.6%[40.7 µM]	-5.5%	?
CN(CC(=O)Nc1ccc(N2CCOCC2)cc1)C(=O)CSc1ccc(F)cc1	-23.8%	-23.6%	/	/	?	0.0%
CS(=O)(=O)c1ccc(OCC2(CNCc3ccc(Cl)cc3)C[C@@H](O)[C@@H](O)C2)cc1 (some centres undefined)	/	/	/	/	40.1%	/
CNC(=O)CNC(=O)c1ccc2[nH]c(C)c(C)c2c1	/	/	/	/	-0.4%	/
O=C(NCc1cnccn1)c1ccc(-c2ncc3cnc(C4=CCOCC4)cn23)cc1	/	/	/	/	42.4%[176 µM]	/
Cc1cc(C)c2c(=O)cc(C(=O)Nc3ccc(OC(F)F)cc3)oc2c1	/	/	/	/	-16.3%	/
O=C(NCCc1ccc(F)cc1)C(=O)NCC(c1ccco1)S(=O)(=O)c1cccs1 (centres undefined)	?	?	/	/	-1.0%	/
COc1ccc(-c2ccc([C@H]3[C@H]4C=CC[C@@H](C)[C@@H]4C(=O)N3Cc3ccccc3)c(F)c2)cc1C	14.6µM*	14.6µM*	4.7%	-15.0%	-3.2%	-17.8%
CC1Cc2ccccc2N1C(=O)CCS(=O)(=O)c1cccs1 (centres undefined)	-6.8%	-1.8%	4.5%	?	-19.9%	?
O=C(c1cccc(F)c1)N1CCC[C@@]2(CCN(c3ccccc3)C2)C1	?	?	?	?	-7.6%[57.4 µM]	/
Cn1c(=O)[nH]c(=O)c2c1nc(N1CCN(CCO)CC1)n2Cc1cccc(Br)c1	/	/	/	/	23.4%	/
CC1=CC(C)(C)N2C(=O)C3(C(C#N)=C(N)Oc4cc(C)oc(=O)c43)c3cc(C)cc1c32 (centres undefined)	-1.8%	-6.3%	/	/	-20.7%	/
C=CCOc1ccccc1C(=O)Nc1ccc(C#N)cc1	/	/	/	/	-34.4%	/
Cc1cc(C)c(NC(=O)CCCN2C(=O)COc3ccc(C)cc32)c(C)c1	16.4µM*	?	/	/	-10.2%	/
COc1ccc(C(CNC(=O)c2oc3ccc(C)cc3c2C)N2CCCCC2)cc1 (centres undefined)	?	20.6µM*	-7.4%	18.5%	-22.1%	-1.8%
COc1ccccc1C(=O)NC1CC2CCC1C2 (centres undefined)	/	/	/	/	-39.5%	/
Cc1ccc(-c2cc(C(F)(F)F)n3nc(C(=O)N4CCN5CCCC5C4)cc3n2)cc1 (centres undefined)	?	?	-16.1%	1.4%	-8.7%	-24.8%
CC(C)(C)C(C(=O)NC1CCCC1)N1CCN(c2ncccc2C#N)CC1 (centres undefined)	?	16.4µM*	/	/	-12.3%	/
COc1cccc(/C=N/NC(=O)C(C)n2nc(C)c([N+](=O)[O-])c2C)c1O (centres undefined)	1.03µM*	0.92µM*	0.0398µM*	0.178µM*	1.8%	16.7%
COC(=O)N/N=C\c1c(C)[nH]n(-c2ccccc2)c1=O	-13.3%	1.6%	?	11.2µM*	5.1%	-5.7%
O=C(NCCNC(=O)c1ccccn1)c1ccc(-c2ccccc2)cc1	20.6µM*	-7.6%	-3.1%	?	19.3%	-0.7%
COc1ccc(S(=O)(=O)N2CCCCCC2)cc1C(=O)N(C)Cc1ccco1	18.4µM*	25.9µM*	/	/	-10.5%	9.6%
COc1ccc(-c2c(C)oc3cc(OCC(=O)OC(C)(C)C)ccc3c2=O)cc1OC	/	/	/	/	-25.8%	/
CNc1oc(-c2cc(S(=O)(=O)N(C)C)c(C)o2)nc1C#N	/	/	/	/	1.2%	/
SMILES	TDP1 cell noCPT	TDP1 cell CPT	Gal4-VP16 FLuc	RORgamma inh	ALOX12 inh	ELG1 DNA repair
CC(C)C1=NOC2(CCN(Cc3cccc(C(F)(F)F)c3)CC2)C1	/	/	/	/	61.4%[176 µM]	/
CCN1CC(C(=O)NCc2cccc(OCc3ccccc3)c2)CC1=O (centres undefined)	/	/	/	/	13.8%	/
CCOc1ccc(S(=O)(=O)N2c3ccccc3CC2C)cc1 (centres undefined)	0.92µM*	0.651µM*	?	-25.2%	-14.3%	?
N#CCSc1nc2ccccc2c(=O)n1CCC(=O)NCCc1ccccc1	-1.3%	-4.3%	-3.7%	-0.4%	-18.2%	-4.1%
C/C(=N\NC(=S)NCc1ccccc1)c1ccc(C(C)(C)C)cc1	23.1µM*	18.4µM*	1.41µM*	1µM*	35.5µM*	?
COc1ccccc1CNC(=O)c1cc2sccc2n1Cc1ccc(F)cc1	23.1µM*	20.6µM*	/	/	-18.1%	/
COC(=O)c1ccc(CSc2ccc3nnc(-c4ccc(OC)cc4)n3n2)o1	/	/	16.4%[10 µM]	-24.6%	/	18.0%
FC(F)(F)c1ccc(CN2C[C@@H]3C(c4ccc(C(F)(F)F)cc4)C4(c5cccnc5)CC3(C4)[C@H]2c2ccccc2)cc1 (some centres undefined)	14.6µM*	14.6µM*	-6.4%	-18.9%	-16.1%	-2.3%
CCn1c(=O)c2cc(C(=O)N3CCN(c4cccc(OC)c4)CC3)sc2c2ccccc21	13µM*	18.4µM*	/	/	-11.3%	/
COc1cc(C#Cc2c(-c3cncn3C)n(C)c3ccc(-c4ccc5cc[nH]c5c4)cc23)cc(OC)c1	?	18.4µM*	/	/	2.9%	?
O=C(CSc1nc2ccccc2o1)c1cccc(C(F)(F)F)c1	/	/	/	/	-1.7%	/
COC(=O)c1sc(NC(=O)[C@@H](NC(=O)c2ccc(F)cc2)C(C)C)nc1C	/	/	/	/	-0.5%	/
O=C(N(Cc1cccs1)c1cccc(C(F)(F)F)c1)C12CC3CC(CC(C3)C1)C2	/	/	/	/	-22.4%	/
O=C(CCCC(=O)N1CCN(C(=O)c2cc3ccccc3[nH]2)CC1)N1CCCCC1	/	/	/	/	2.0%	/
N#CCCS(=O)(=O)c1nnnn1-c1ccccc1	/	/	4.47µM*	2.82µM*	/	-22.5%
N#C/C(=C(/O)COC(=O)CCCNC(=O)c1ccc(Cl)cc1)c1nc2ccccc2[nH]1	-18.2%	-9.9%	?	11.2µM*	52.9%	4.1%
COc1cc2nc(N3CCOCC3)nc(NC3CC3)c2cc1OC	12.6µM*	12.6µM*	/	/	/	/
Fc1ccc(/C=N/Nc2ccc(F)cc2)cc1	/	/	/	/	2.24µM*	/
COc1ccc(NC(=O)Cn2nnc(-c3ccccc3NS(=O)(=O)c3ccccc3)n2)cc1	18.4µM*	23.1µM*	?	-32.3%[10 µM]	/	-5.5%
